Test results taken from PubChem BioAssay (NCI).
The panel holds about 79,000 compounds, 15% with a hit somewhere; the sample as a whole holds those more often. Activity calls are given as the source filed them. Cut-off read from the data, not from the text of the source: active = growth inhibition above about 70%; inactive = the rest.

What was measured:
[1] = NCI Yeast Anticancer Drug Screen. Data for the rad50 strain (AID 155);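 note: 0% = growth of vehicle-only cultures of the same strain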; details: S. cerevisiae rad50 strain growth inhibition; at 50.0 µM; active compounds read high
Summary of the method: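 DNA repair mutant yeast, compound exposure, growth read-out; inhibition is taken relative to vehicle.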

[2] = NCI Yeast Anticancer Drug Screen. Data for the mec2-1 strain (AID 157); details: S. cerevisiae mec2-1 strain, at 50.0 µM, active compounds read high
Summary of the method: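 Readout is yeast growth inhibition, normalised to vehicle-treated controls, in the mec2-1 strain exposed to compound.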

[3] = NCI Yeast Anticancer Drug Screen. Data for the sgs1 mgt1 strain (AID 161);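 note: 0% = growth of cultures given vehicle only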; details: S. cerevisiae sgs1 mgt1 strain, at 50.0 µM, active compounds read high
Summary of the method: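 Yeast cells carrying a defined DNA-repair defect were exposed to test compounds. Growth inhibition was measured relative to vehicle-treated controls.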

[4] = NCI Yeast Anticancer Drug Screen. Data for the cln2 rad14 strain (AID 165);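 note: 0% = growth equal to vehicle treated cultures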; details: S. cerevisiae cln2 rad14 strain, at 50.0 µM, active compounds read high
Summary of the method: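 Relative to vehicle controls, growth inhibition of compound-treated cln2 rad14 yeast was recorded.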

[5] = NCI Yeast Anticancer Drug Screen. Data for the bub3 strain (AID 167); details: S. cerevisiae bub3 mutant strain, at 50.0 µM, active compounds read high
Summary of the method: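 In this screen, a yeast mutant lacking normal mitotic checkpoint function is challenged with compound. Relative growth versus vehicle gives the inhibition value.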

[6] = NCI Yeast Anticancer Drug Screen. Data for the mlh1 rad18 strain (AID 175); details: S. cerevisiae mlh1 rad18 strain growth inhibition; at 50.0 µM; active compounds read high
Summary of the method: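 Test agents were incubated with a yeast strain of defined genotype (DNA damage repair defect). Inhibition of growth was derived by comparison with vehicle-exposed cultures.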

Measured: growth inhibition

CC(=O)C(=C(c1ccccc1)c1ccccc1)c1ccccc1
inactive: [1] -51.4% | [2] -7.8% | [3] -32.9% | [4] -1.4% | [5] -46.6% | [6] 7.6%

C[N+]1(CC[N+]2(C)CCCC2c2cccnc2)CCCC1c1cccnc1 (stereo unspecified)
inactive: [1] 6.15% | [2] -0.2% | [3] -16.9% | [4] -34.5% | [5] 28% | [6] 19.9%

CCCCc1c(C#N)c(=O)n2c(N)c(C#N)cnc2c1SC
inactive: [1] 18.9% | [2] 8.45% | [3] 21.2% | [4] 1.5% | [5] 12.7% | [6] 25.8%

[N-]=[N+]=Nc1cc(-c2ccccc2)nc2cc3c(cc12)OCO3
inactive: [1] -2.9% | [2] -7.95% | [3] -19.8% | [4] -16.4% | [5] -34.2% | [6] -7.2%

CC1(C)COC(CCl)OC1
inactive: [1] 27.1% | [2] 17.9% | [3] 11.3% | [4] -16.5% | [5] 1.95% | [6] 30.9%

O=C(NNC(=O)c1ccc(Cl)c(Cl)c1)c1ccc(Cl)c(Cl)c1
inactive: [1] -37.9% | [2] -56.5% | [3] -25.1% | [4] 6.15% | [5] -16.4% | [6] -33.1%

[Cl][Sn]1([Cl])[CH2]CCCCCCCCCC[CH2][Sn]([Cl])([Cl])[CH2]CCCCCCCCCC[CH2]1
inactive: [1] -12.9% | [2] 1.2% | [3] 9.65% | [4] -12.7% | [5] -13.6% | [6] -25.5%

CNSC1CCC2(C)C(=CCC3C2CCC2(C)C(C(C)CCCC(C)C)CCC32)C1 (stereo unspecified)
inactive: [1] -1.3% | [2] 1.7% | [3] -9.6% | [4] -5.05% | [5] -3% | [6] 10%

Cc1c(-c2ccccc2)n[nH]c1-c1[nH]nc(-c2ccccc2)c1C
inactive: [1] -9.7% | [2] -16.9% | [3] -24.2% | [4] -15% | [5] -41.1% | [6] -19.1%

O=C1C(Br)=C(Br)C(=O)C2=C1C1c3ccccc3C2c2ccccc21
active: [1] 98.5% | [2] 98.2% | [3] 97.8% | [4] 97% | [5] 98.2% | [6] 97.8%

CCOc1ccc(C2Oc3c(cccc3OC)C=C2[N+](=O)[O-])cc1OCC (stereo unspecified)
inactive: [1] 38.8% | [2] 38.9% | [3] 32.5% | [4] 11.4% | [5] 42.2% | [6] 5.7%

NS(=O)(=O)c1ccc(N=Cc2ccccc2)cc1
inactive: [1] 0.4% | [2] -1.35% | [3] 12.6% | [4] 5.45% | [5] 15.2% | [6] 10.1%

C=CCn1c(=S)sc2c(=O)[nH]cnc21
inactive: [1] 14.6% | [2] 1.7% | [3] 25.8% | [4] 22.3% | [5] 8.15% | [6] 11.4%

NC(=S)NCc1ccccc1C(O)c1ccccc1 (stereo unspecified)
inactive: [1] 18.8% | [2] 13.8% | [3] -0.75% | [4] 18.3% | [5] 18.5% | [6] 21.2%

COc1ccc2c(c1)c(CO)c(CO)c[n+]2[O-]
inactive: [1] 11.7% | [2] 3.1% | [3] 16% | [4] 2.75% | [5] 11.8% | [6] 6.15%

C/C(CC(C)C)=N\NC(=O)Nc1ccccc1Cl
inactive: [1] 4.5% | [2] 5.7% | [3] -2.4% | [4] -3.85% | [5] 26.7% | [6] 6.35%

[Cu+2].[O-]C1c2c(ccc3ccccc23)-c2ccccc2C1N=Nc1ccccc1.[O-]c1c(N=Nc2ccccc2)c2ccccc2c2ccc3ccccc3c12 (stereo unspecified)
inactive: [1] -19.1% | [2] -20.7% | [3] -7.8% | [4] -20.4% | [5] -10.9% | [6] -20.2%

Cc1ccc(SCc2cn(C3OC(CO)C(O)C3O)c(=O)[nH]c2=O)cc1 (stereo unspecified)
inactive: [1] 25.3% | [2] 20.4% | [3] 12.9% | [4] 22.6% | [5] -1.4% | [6] 12.2%

C/C=C(\C)CCC(C)(O)CC (stereo unspecified)
inactive: [1] 2.2% | [2] -15.6% | [3] 7.45% | [4] 3% | [5] -22.4% | [6] 14.1%

O=C1CCN2CCC(=O)c3c2c(cc2ccccc32)N1
inactive: [1] 6.25% | [2] -15.8% | [3] -4.45% | [4] 10.3% | [5] -12.7% | [6] -12.6%

CC(=O)OC/C=C(\C)CC(/C=C(C)/C=C/C1=C(C)CCCC1(C)C)S(=O)(=O)c1ccccc1 (stereo unspecified)
inactive: [1] 35.5% | [2] 9.4% | [3] -6.15% | [4] 2.05% | [5] 0.2% | [6] -5.15%
